# Laboratory results reported in the supplement of paper PMC10849652.
# Of roughly 7,900 targets only a part is listed; those with a hit were picked by preference. About 0.6% of all pairs of compound and target were hits.
# Compound: CC(C)C[C@@H](C=O)NC(=O)[C@H](CC(C)C)NC(=O)[C@H](CC(C)C)NC(=O)OCc1ccccc1
# Assay: log2 fold change, soluble protein after heating vs DMSO (PISA); higher = thermal stabilisation; K562 cells, 10 uM, 30 min; active = over 0.2 and 3.5 SD of the protein, either way, in both replicates (recomputed)
# Procedure, shortened: (§1)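 Values are thermal stability changes relative to control samples and are taken from duplicates. They are stated as log2 fold changes. Before quantification by TMTpro 16plex LC-MS/MS with equalised channel sums, K562 cells at 2×10^6 cells/mL were treated with 10 μM compound for 30 min, heated in aliquots for 3 min across 48°C-58°C, pooled, extracted in PBS with 0.5% NP-40 at 4°C, and centrifuged at 21,000xg for 90 min to give the soluble supernatant.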
# Sequence of UniProt Q05209 (Q05209 whole entry, looked up): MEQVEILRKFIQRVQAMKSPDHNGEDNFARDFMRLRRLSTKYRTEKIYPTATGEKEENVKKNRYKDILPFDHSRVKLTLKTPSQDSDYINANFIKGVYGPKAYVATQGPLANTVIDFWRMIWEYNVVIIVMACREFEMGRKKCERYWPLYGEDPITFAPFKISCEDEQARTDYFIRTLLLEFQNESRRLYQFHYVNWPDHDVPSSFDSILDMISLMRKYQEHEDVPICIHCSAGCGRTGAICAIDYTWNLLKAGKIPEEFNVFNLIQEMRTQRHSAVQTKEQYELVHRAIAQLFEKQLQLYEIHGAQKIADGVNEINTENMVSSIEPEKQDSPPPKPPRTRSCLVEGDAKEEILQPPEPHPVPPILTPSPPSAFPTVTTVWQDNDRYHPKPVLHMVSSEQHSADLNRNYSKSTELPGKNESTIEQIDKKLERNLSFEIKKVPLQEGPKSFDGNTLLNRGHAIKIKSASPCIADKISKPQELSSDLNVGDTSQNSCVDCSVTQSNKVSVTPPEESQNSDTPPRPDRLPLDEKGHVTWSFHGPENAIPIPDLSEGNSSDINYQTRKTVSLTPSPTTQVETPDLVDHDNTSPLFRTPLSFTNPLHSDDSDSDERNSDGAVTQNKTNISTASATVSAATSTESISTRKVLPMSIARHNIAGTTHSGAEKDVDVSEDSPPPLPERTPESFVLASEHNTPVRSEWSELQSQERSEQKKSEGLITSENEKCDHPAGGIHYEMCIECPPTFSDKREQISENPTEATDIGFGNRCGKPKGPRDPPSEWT
# Sequence of UniProt P46019 (P46019 whole entry, looked up): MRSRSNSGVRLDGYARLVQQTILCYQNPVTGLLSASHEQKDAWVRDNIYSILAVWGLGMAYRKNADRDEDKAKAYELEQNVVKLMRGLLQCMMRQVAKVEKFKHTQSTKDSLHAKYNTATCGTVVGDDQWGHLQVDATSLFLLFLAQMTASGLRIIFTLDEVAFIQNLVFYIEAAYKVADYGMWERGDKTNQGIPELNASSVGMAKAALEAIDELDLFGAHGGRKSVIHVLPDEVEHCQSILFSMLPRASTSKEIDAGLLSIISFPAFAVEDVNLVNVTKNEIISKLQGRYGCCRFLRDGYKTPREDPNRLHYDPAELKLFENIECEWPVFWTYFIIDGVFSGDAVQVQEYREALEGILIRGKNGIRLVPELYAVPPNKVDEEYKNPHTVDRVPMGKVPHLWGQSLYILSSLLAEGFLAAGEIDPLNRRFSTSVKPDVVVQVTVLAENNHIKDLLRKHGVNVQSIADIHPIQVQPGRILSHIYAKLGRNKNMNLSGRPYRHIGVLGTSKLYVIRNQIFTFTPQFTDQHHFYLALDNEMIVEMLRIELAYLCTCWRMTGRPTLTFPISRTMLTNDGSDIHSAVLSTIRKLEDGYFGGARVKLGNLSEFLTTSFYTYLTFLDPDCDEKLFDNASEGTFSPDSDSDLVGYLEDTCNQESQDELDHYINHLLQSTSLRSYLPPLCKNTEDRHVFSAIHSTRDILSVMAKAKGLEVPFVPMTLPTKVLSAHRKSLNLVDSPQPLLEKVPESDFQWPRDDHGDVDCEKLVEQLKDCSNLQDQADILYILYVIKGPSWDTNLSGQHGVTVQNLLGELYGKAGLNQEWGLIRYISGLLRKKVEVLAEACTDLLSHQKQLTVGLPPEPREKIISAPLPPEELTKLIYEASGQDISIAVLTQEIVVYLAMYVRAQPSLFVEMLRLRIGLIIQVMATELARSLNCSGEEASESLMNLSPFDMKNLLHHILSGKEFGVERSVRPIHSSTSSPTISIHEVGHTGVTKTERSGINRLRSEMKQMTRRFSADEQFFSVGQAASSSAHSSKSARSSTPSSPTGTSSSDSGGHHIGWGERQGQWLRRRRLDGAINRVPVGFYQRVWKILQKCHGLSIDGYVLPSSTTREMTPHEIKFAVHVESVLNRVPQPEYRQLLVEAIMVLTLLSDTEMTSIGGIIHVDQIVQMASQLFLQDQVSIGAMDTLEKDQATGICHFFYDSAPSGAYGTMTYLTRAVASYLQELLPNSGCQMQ
# Sequence of UniProt P42338 (P42338 whole entry, looked up): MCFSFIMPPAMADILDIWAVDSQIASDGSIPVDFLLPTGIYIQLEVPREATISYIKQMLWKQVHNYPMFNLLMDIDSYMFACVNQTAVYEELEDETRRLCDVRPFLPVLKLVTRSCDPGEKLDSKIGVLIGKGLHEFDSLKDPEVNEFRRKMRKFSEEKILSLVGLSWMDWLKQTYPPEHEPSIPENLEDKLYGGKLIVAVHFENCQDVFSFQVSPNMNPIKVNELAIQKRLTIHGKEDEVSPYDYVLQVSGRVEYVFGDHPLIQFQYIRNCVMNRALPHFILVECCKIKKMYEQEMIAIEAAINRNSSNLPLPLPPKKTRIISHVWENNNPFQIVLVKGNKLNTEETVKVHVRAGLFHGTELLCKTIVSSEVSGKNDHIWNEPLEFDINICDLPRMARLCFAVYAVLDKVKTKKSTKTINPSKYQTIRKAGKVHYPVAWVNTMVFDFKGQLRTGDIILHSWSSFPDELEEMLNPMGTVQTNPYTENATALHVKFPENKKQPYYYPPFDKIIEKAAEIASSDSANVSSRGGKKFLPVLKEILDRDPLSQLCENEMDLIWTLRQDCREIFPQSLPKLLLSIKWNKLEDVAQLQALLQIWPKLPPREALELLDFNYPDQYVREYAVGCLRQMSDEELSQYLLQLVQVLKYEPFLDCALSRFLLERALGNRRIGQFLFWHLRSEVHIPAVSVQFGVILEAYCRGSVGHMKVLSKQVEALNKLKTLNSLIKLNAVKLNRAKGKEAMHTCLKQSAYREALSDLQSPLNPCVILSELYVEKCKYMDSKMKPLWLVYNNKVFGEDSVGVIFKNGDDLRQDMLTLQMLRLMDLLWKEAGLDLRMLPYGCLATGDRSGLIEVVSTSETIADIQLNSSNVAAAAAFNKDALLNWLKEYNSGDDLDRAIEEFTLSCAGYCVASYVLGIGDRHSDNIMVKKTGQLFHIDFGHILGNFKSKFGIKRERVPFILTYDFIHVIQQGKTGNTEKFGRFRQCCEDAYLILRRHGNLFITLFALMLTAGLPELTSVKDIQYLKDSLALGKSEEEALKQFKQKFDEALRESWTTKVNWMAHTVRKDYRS
# Sequence of UniProt Q92968 (Q92968 whole entry, looked up): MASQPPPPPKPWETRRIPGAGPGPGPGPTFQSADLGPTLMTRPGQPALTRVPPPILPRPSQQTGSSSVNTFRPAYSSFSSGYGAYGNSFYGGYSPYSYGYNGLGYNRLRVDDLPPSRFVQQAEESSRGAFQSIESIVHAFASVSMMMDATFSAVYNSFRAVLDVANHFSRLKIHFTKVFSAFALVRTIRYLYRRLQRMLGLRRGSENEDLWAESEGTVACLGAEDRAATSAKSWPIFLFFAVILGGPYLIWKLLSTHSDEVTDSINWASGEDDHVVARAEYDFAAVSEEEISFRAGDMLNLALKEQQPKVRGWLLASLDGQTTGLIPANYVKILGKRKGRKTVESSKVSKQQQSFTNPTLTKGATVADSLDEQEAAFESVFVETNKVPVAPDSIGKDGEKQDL
# Sequence of UniProt Q00577 (Q00577 whole entry, looked up): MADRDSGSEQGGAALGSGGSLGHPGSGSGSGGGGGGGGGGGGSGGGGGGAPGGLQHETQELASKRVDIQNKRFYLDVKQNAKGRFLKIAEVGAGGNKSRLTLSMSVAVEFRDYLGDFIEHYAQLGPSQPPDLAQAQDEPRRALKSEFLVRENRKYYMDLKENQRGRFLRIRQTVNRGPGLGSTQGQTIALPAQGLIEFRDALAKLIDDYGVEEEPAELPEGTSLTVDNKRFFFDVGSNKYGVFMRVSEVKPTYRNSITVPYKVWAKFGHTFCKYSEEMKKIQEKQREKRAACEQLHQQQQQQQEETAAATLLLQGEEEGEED
# Sequence of UniProt O60256 (O60256 whole entry, looked up): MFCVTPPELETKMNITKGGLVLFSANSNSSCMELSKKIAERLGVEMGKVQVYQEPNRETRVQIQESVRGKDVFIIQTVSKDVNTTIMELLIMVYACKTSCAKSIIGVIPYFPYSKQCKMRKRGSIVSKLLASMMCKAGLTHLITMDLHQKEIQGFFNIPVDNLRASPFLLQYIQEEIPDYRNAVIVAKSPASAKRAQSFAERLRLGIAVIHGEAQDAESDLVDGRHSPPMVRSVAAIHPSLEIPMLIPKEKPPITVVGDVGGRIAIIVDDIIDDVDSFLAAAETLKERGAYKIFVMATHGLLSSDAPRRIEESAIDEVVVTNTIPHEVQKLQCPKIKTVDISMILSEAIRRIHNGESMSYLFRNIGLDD
# Sequence of UniProt Q9H300 (Q9H300 whole entry, looked up): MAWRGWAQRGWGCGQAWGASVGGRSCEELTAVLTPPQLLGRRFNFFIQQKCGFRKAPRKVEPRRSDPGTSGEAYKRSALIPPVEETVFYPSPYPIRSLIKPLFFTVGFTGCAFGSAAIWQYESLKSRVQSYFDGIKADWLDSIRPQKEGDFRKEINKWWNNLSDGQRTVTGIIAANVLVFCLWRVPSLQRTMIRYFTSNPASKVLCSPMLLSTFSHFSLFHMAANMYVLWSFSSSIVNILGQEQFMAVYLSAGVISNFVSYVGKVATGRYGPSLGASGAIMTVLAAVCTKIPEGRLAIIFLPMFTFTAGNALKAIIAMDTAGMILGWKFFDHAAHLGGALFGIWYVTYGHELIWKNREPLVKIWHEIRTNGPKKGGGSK
# Sequence of UniProt P28070 (P28070 whole entry, looked up): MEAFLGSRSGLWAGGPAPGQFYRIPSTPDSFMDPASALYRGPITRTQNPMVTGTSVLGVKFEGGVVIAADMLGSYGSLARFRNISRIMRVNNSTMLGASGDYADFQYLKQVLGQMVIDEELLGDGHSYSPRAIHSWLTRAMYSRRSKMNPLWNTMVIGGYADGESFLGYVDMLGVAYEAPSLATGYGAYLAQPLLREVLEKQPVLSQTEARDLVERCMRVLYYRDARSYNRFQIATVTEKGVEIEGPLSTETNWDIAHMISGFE
# Sequence of UniProt Q96A00 (Q96A00 whole entry, looked up): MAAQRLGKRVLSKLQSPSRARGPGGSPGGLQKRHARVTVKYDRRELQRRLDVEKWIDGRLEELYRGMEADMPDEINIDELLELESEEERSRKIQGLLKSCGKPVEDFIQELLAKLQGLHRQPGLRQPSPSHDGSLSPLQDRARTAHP
row,Target,log2 fold change
1,PSMD3 (UniProt O43242),-0.22 (active)
2,PARL (UniProt Q9H300),0.005 (inactive)
3,PEX13 (UniProt Q92968),0.036 (inactive)
4,PURA (UniProt Q00577),0.079 (inactive)
5,PSMB4 (UniProt P28070),-0.043 (inactive)
6,PIK3CB (UniProt P42338),0.02 (inactive)
7,PPP2R5C isoform 4 (UniProt Q13362),0.034 (inactive)
8,PUF60 (UniProt Q9UHX1),-0.003 (inactive)
9,PRKACA (UniProt P17612),0.005 (inactive)
10,PRPSAP2 (UniProt O60256),-0.017 (inactive)
11,PHKA2 (UniProt P46019),0.065 (inactive)
12,PTPN12 (UniProt Q05209),0.057 (inactive)
13,RAB11FIP1 (UniProt Q6WKZ4),-0.004 (inactive)

# Compound: CC(C)N(C[C@H]1O[C@@H](n2cnc3c(N)ncnc32)[C@H](O)[C@@H]1O)[C@H]1C[C@@H](CCc2nc3cc(C(C)(C)C)ccc3[nH]2)C1 [pinometostat]
# Assay: as above
# Procedure, shortened: as §1
row,Target,log2 fold change
1,PHF5A (UniProt Q7RTV0),-0.073 (inactive)
2,PRKAR2A (UniProt P13861),0.074 (inactive)
3,PRUNE1 (UniProt Q86TP1),0.08 (inactive)
4,POMP (UniProt Q9Y244),-0.023 (inactive)
5,PPT2 isoform 3 (UniProt Q9UMR5),-0.041 (inactive)
6,PIP4P1 isoform 2 (UniProt Q86T03),-0.031 (inactive)
7,POLD1 (UniProt P28340),0.024 (inactive)
8,PGGT1B (UniProt P53609),-0.03 (inactive)
9,PPP1R14A (UniProt Q96A00),-0.065 (inactive)
10,PRMT3 (UniProt O60678),0.003 (inactive)
11,PEX11B (UniProt O96011),-0.031 (inactive)
12,PCYT1A (UniProt P49585),-0.005 (inactive)
13,PISD (UniProt Q9UG56),-0.013 (inactive)
14,PSMD5 (UniProt Q16401),-0.003 (inactive)
15,PRPF40A (UniProt O75400),-0.041 (inactive)
16,PDIK1L (UniProt Q8N165),-0.012 (inactive)
17,PMPCA (UniProt Q10713),-0.015 (inactive)
18,PDCD2L (UniProt Q9BRP1),0.007 (inactive)

row,Target,log2 fold change
1,PSMC6 (UniProt P62333),0.01 (inactive)
2,PRKAB1 (UniProt Q9Y478),-0.048 (inactive)
3,PDSS2 (UniProt Q86YH6),-0.017 (inactive)
4,POLA1 (UniProt P09884),-0.027 (inactive)
5,PGM3 isoform 4 (UniProt O95394),0.012 (inactive)
6,PSMD3 (UniProt O43242),0.067 (inactive)
7,PARL (UniProt Q9H300),-0.006 (inactive)
8,PEX13 (UniProt Q92968),-0.032 (inactive)
9,PURA (UniProt Q00577),0.087 (inactive)
10,PSMB4 (UniProt P28070),0.03 (inactive)
11,PIK3CB (UniProt P42338),-0.069 (inactive)
12,PPP2R5C isoform 4 (UniProt Q13362),0.043 (inactive)
13,PUF60 (UniProt Q9UHX1),-0.016 (inactive)
14,PRKACA (UniProt P17612),-0.06 (inactive)
15,PRPSAP2 (UniProt O60256),-0.003 (inactive)
16,PHKA2 (UniProt P46019),0.138 (inactive)
17,PTPN12 (UniProt Q05209),0.045 (inactive)
18,RAB11FIP1 (UniProt Q6WKZ4),0.059 (inactive)

# Compound: CC1=C(C(CC(=O)N1)C2=CC=C(C=C2)C(F)(F)F)C(=O)NC3=C(C=C4C(=C3)C=NN4)F
# Assay: as above
# Procedure, shortened: as §1
row,Target,log2 fold change
1,PHF5A (UniProt Q7RTV0),0.011 (inactive)
2,PRKAR2A (UniProt P13861),-0.06 (inactive)
3,PRUNE1 (UniProt Q86TP1),-0.019 (inactive)
4,POMP (UniProt Q9Y244),0.076 (inactive)
5,PPT2 isoform 3 (UniProt Q9UMR5),-0.012 (inactive)
6,PIP4P1 isoform 2 (UniProt Q86T03),0.131 (inactive)
7,POLD1 (UniProt P28340),-0.005 (inactive)
8,PGGT1B (UniProt P53609),0.027 (inactive)
9,PPP1R14A (UniProt Q96A00),0.01 (inactive)
10,PRMT3 (UniProt O60678),0.013 (inactive)
11,PEX11B (UniProt O96011),0.055 (inactive)
12,PCYT1A (UniProt P49585),0.116 (inactive)
13,PISD (UniProt Q9UG56),-0.039 (inactive)
14,PSMD5 (UniProt Q16401),0 (inactive)
15,PRPF40A (UniProt O75400),-0.034 (inactive)
16,PDIK1L (UniProt Q8N165),0.052 (inactive)
17,PMPCA (UniProt Q10713),-0.034 (inactive)
18,PDCD2L (UniProt Q9BRP1),0.065 (inactive)

row,Target,log2 fold change
1,PSMC6 (UniProt P62333),0.075 (inactive)
2,PRKAB1 (UniProt Q9Y478),0.036 (inactive)
3,PDSS2 (UniProt Q86YH6),-0.438 (active)
4,POLA1 (UniProt P09884),-0.044 (inactive)
5,PGM3 isoform 4 (UniProt O95394),-0.021 (inactive)
6,PSMD3 (UniProt O43242),0.016 (inactive)
7,PARL (UniProt Q9H300),0.059 (inactive)
8,PEX13 (UniProt Q92968),0.003 (inactive)
9,PURA (UniProt Q00577),-0.005 (inactive)
10,PSMB4 (UniProt P28070),0.013 (inactive)
11,PIK3CB (UniProt P42338),-0.026 (inactive)
12,PPP2R5C isoform 4 (UniProt Q13362),0.016 (inactive)
13,PUF60 (UniProt Q9UHX1),0.001 (inactive)
14,PRKACA (UniProt P17612),-0.07 (inactive)
15,PRPSAP2 (UniProt O60256),0.033 (inactive)
16,PHKA2 (UniProt P46019),0.176 (inactive)
17,PTPN12 (UniProt Q05209),-0.004 (inactive)
18,RAB11FIP1 (UniProt Q6WKZ4),-0.021 (inactive)
